# According to PubChem BioAssay AID504332 (National Center for Advancing Translational Sciences (NCATS), 2011):
# About 31,000 (8.9%) of roughly 350,000 compounds were called active. Roughly 15% stayed inconclusive and do not appear here. What follows is part of a selection rich in actives, with near analogues and random picks from the rest. Where a call stands in place of a potency, no number is given. Values without a mark were called inactive. Calls come from the whole dose curve; as a rule, active = well fitted inhibition curve with a large enough effect; inconclusive = small, poorly fitted or top-dose-only effect; inactive = no such curve, though single readings can be large or run the other way.
# Molecular target: Histone-lysine N-methyltransferase EHMT2 (Homo sapiens) (UniProt Q96KQ7)
# Sequence (Q96KQ7 913-1193 limits assumed): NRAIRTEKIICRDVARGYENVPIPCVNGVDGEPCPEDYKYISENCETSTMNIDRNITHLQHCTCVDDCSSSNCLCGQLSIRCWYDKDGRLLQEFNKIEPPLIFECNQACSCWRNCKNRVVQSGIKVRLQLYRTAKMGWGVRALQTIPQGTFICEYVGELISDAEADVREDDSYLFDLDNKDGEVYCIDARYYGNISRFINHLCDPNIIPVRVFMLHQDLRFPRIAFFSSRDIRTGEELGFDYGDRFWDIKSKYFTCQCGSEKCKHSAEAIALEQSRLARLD
# Assay: qHTS Assay for Inhibitors of Histone Lysine Methyltransferase G9a; note: nearly all actives have a fitted effect of over 75% in size
# Conditions: G9a H3K9 monomethylation, AlphaScreen, 2 h; series mostly up to 59 µM
# Outline: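 Quantitative HTS format: methyltransferase activity on a biotin-tagged H3K9 peptide is measured by AlphaScreen, using a rabbit anti-monomethyl-H3K9 antibody with streptavidin donor and anti-IgG acceptor beads. Final levels are 20 nM enzyme, 500 nM peptide, 20 uM SAM; 2 h RT.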
# Potency is the fitted concentration of half-maximal effect.
Structure (SMILES),Potency,"activity, negative = inhibition"
COc1ccc(NC(=O)CN(C)C(=O)CC2CCCCC2)cc1,–,0.205% [at 102 µM]
Cc1ccc(C(c2sc3nc(C)nn3c2O)N2CCN(c3ccccc3)CC2)cc1 (stereo unspecified),–,15.6% [at 12.7 µM]
Cc1ccc(CN2CCC(CNC(=O)c3cnn(-c4ccc(C)cc4)c3C3CCN(C(=O)OC(C)(C)C)CC3)CC2)cc1,inactive,–
CCCc1ccc(OCC(O)CN2CCN(C(=O)OCC)CC2)cc1 (stereo unspecified),–,15.7% [at 102 µM]
CC1CCCC(C)N1C(=O)CN1CCN(c2nc(-c3ccc(F)cc3)cs2)CC1 (stereo unspecified),inactive,–
CC(=O)NC(Cc1c[nH]c2ccccc12)C(=O)O (stereo unspecified),inactive,–
CCc1ccc(C(CNc2nc(C(F)(F)F)nc3ccccc23)N(C)C)cc1 (stereo unspecified),inactive,–
CSc1ncccc1C(=O)Nc1nc2ccc(F)cc2s1,inactive,–
CNCC(O)CN1CCN(c2ccccc2OC)CC1 (stereo unspecified),50.1 µM (active),–
O=C(COC(=O)c1ccccc1SCC(=O)N1CCCC1)Nc1ccccc1OC(F)F,–,13.9% [at 0.501 µM]
COc1ccc(Nc2nc(-c3ccccc3)cs2)cc1,12.6 µM (active),–
O=C(CCCCn1c(=O)c2ccccc2n(CC(=O)Nc2cccc(C(F)(F)F)c2)c1=O)NCc1ccc2c(c1)OCO2,inactive,–
OCc1cnc(SCc2ccc(F)cc2)n1Cc1ccc(F)cc1,inactive,–
CC(OC(=O)CNC(=O)c1ccco1)C(=O)Nc1ccc(Cl)cn1 (stereo unspecified),inactive,–
CCn1cc(C(=O)NCCCN2CCCCCC2)c(=O)c2cc(S(=O)(=O)N3CCc4ccccc4C3)ccc21,31.6 µM (active),–
Clc1ccc(C[n+]2cc(-c3ccccc3)n3c2CCC3)cc1,inactive,–
Cc1ccc(CNC(=O)CCc2c(C)nn(-c3ccc(N4CCCC4)nn3)c2C)cc1,inactive,–
Cc1cc(C(F)F)nn1CC(=O)NC1CCCCCC1,79.4 µM (active),–
C=CCNc1nc(N)c([N+](=O)[O-])c(NC2CCCCC2)n1,inactive,–
CCOC(=O)c1c(NC(=S)NC(=O)c2ccco2)sc2c1CCCC2,–,-1.7% [at 102 µM]
COc1ccc(NC(=O)Cn2c(=O)n(Cc3ccc(C(=O)NCc4ccccc4Cl)cc3)c(=O)c3ccccc32)cc1,inactive,–
CNc1ccc(-c2nc(-c3ccccc3C)no2)cc1[N+](=O)[O-],inactive,–
COc1ccc(-c2nc(CS(=O)CC(=O)N3CCc4ccccc4C3)c(C)o2)cc1 (stereo unspecified),28.2 µM (active),–
COc1cccc(CNC(=O)c2cc(=O)[nH]c3ccc(S(=O)(=O)N4CCCCC4)cc23)c1,inactive,–

Structure (SMILES),Potency,"activity, negative = inhibition"
CCCn1c(C)cc(/C=C(\C#N)C(=O)OCC(=O)N(C)c2c(N)n(Cc3ccccc3)c(=O)[nH]c2=O)c1C,inactive,–
O=P(O)(CP(=O)(c1ccccc1)c1ccccc1)c1ccccc1O,50.1 µM (active),–
CN(CCO)S(=O)(=O)c1ccc2c(c1)C(=O)c1cc(S(=O)(=O)N(C)CCO)ccc1-2,–,6.15% [at 0.501 µM]
COc1ccc(N(C)C(=O)CCS(=O)(=O)c2cccc3nsnc23)cc1,inactive,–
Cc1ccc(C2=NN(C(=O)COc3ncnc4ccccc34)C(c3ccco3)C2)cc1 (stereo unspecified),inactive,–
CCc1ccccc1OCC(=O)Nc1ccc2c(c1)OCCO2,–,-6.66% [at 102 µM]
CCN1C(=O)c2ccccc2Sc2ccc(NC(=O)Cc3ccc(OC)cc3)cc21,inactive,–
Cc1ccc(Cl)cc1-n1ncc2c(N3CCC(C(N)=O)CC3)ncnc21,inactive,–
CC(=O)Nc1ccc(S(=O)(=O)N2CCN(S(=O)(=O)c3cccs3)CC2)cc1,inactive,–
CSc1ccc(NC(=O)Cn2nnnc2-c2ccccc2F)cc1,inactive,–
CNC(=O)C1CC(=O)N(c2ccc(OCC(=O)Nc3ccccc3C)cc2)C1 (stereo unspecified),inactive,–
CC1CCC(NC(=O)CNC(=O)c2ccc3ccccc3c2)CC1 (stereo unspecified),–,5.09% [at 0.501 µM]
O=c1c2cccnc2n(Cc2cccc(F)c2)c(=O)n1Cc1ccccc1Cl,inactive,–
CC(OC(=O)CCC(=O)c1ccccc1)C(=O)Nc1ccc(F)cc1 (stereo unspecified),inactive,–
O=C(CCNC(=O)c1ccc(Cl)cc1)NC1CCCc2ccccc21 (stereo unspecified),–,15.5% [at 2.33 µM]
COc1cccc(-n2cc(C(=O)O)c3ccccc3c2=O)c1,inactive,–
CCOC(=O)N1CCN(C(=O)C2CCN(S(=O)(=O)c3cc(Cl)ccc3OCC)CC2)CC1,inactive,–
CCCc1nn2c(=O)cc(COC(=O)c3ccc(NC(=O)C(C)Oc4ccccc4)cc3)nc2s1 (stereo unspecified),inactive,–
C=CCn1c(CCc2ccc(OC(C)C)cc2)n[nH]c1=S,inactive,–
NC(=O)Cc1ccc2c(c1)[nH]c1ccccc12,inactive,–
CC1CCCCC1NC(=O)COC(=O)Cc1ccc(Cl)cc1 (stereo unspecified),inactive,–
CC(CCN1CCN=C1N(C)C)c1ccccc1 (stereo unspecified),–,11.1% [at 2.33 µM]
O=C(NCCCO)c1nn(-c2ccc(Cl)cc2)nc1CO,inactive,–
COc1cccc(-c2n[nH]c3c2C(c2cccc(O)c2)N(C)C3=O)c1 (stereo unspecified),inactive,–

Structure (SMILES),Potency,"activity, negative = inhibition"
O=C(Nc1ccc(F)cc1)N1CCCC(c2nc3c(nnn3Cc3ccccc3Cl)c(=O)[nH]2)C1 (stereo unspecified),inactive,–
CCOc1ccc(NC(=O)Cn2c(C)ccc(C#N)c2=O)cc1,inactive,–
CCC(CC)COC(=O)C1=C(C)NC(=O)NC1c1ccc([N+](=O)[O-])cc1 (stereo unspecified),–,24.1% [at 102 µM]
COc1ccc(Cl)cc1-n1c(=S)sc2c(=O)n(-c3ccc(F)cc3)c(SCC(=O)O)nc21,28.2 µM (active),–
O=C(COC(=O)CCc1nc2ccccc2c(=O)[nH]1)Nc1ccc(N2CCOCC2)cc1,50.1 µM (active),–
CC1CN(CCCOc2ccccc2-c2ccccc2)CC(C)O1 (stereo unspecified),8.91 µM (active),–
Cc1cc(OCC(=O)Nc2ncn[nH]2)c(C)c(C)c1Br,inactive,–
Cc1c(NC(=S)Nc2ccccc2)c(=O)n(-c2ccccc2)n1C,inactive,–
COc1ccc(CN2CCC(n3nccc3NC(=O)CCCc3ccccc3)CC2)cc1C,–,24.6% [at 102 µM]
COc1ccccc1NC(=O)c1oc2ccccc2c1NC(=O)C(C)C,inactive,–
COc1ccccc1NC(=O)C(=O)c1cc(C)n(-c2ccccc2F)c1C,inactive,–
CCC(C(=O)Nc1cccc(-c2nc3cccnc3s2)c1C)c1ccccc1 (stereo unspecified),inactive,–
O=C(Nc1ccc2c(c1)OCO2)c1ccc(N2C(=O)c3ccccc3C2=O)cc1,inactive,–
CCn1nc(C(=O)OCC(=O)N2c3ccccc3CC2C)c2ccccc2c1=O (stereo unspecified),inactive,–
O=C(COC(=O)Cn1[nH]c(=O)c2ccccc2c1=O)Nc1ncc(Cl)cc1Cl,56.2 µM (active),–
Cc1cccc(N2CCN(C3=C(c4ccccc4)C(=O)c4ccccc43)CC2)c1C,3.55 µM (active),–
COc1ccc(Cl)cc1NC(=O)COc1ccc2c(c1)OCO2,–,6.56% [at 12.7 µM]
Cc1ccccc1C(=O)NCc1nc(-c2ccc(Cl)cc2)no1,inactive,–
Cc1cc2n(n1)C(c1cc(C(C)(C)C)c(O)cc1O)Nc1ccccc1-2 (stereo unspecified),inactive,–
CO/N=C/c1ccc(N2CCN(C(=O)c3cccc(Cl)c3)CC2)c([N+](=O)[O-])c1,14.1 µM (active),–
CN(CC(=O)Nc1cccc(F)c1)C(=O)C1CC(=O)N(CCc2ccccc2)C1 (stereo unspecified),inactive,–
CCS(=O)(=O)N1CCC(n2c(C)nc3cccnc32)CC1,inactive,–
Cc1cccc(C(=O)N2CCCC(Nc3ccc(C(C)C)cc3)C2)n1 (stereo unspecified),56.2 µM (active),–
COC(=O)c1sc2ncccc2c1-n1c(C)ccc1C,inactive,–

Structure (SMILES),Potency,"activity, negative = inhibition"
Cc1cc(C)c2oc(C(=O)Nc3ccc(S(=O)(=O)N4CCCCCC4)cc3)cc(=O)c2c1,inactive,–
CCN(C(=O)Cn1cnc2sc(C)c(S(=O)(=O)N3CCN(c4ncccn4)CC3)c2c1=O)c1ccccc1F,inactive,–
CCC1C(=O)c2ccccc2N(C)C1=O (stereo unspecified),inactive,–
COc1ccc(C(=O)Nc2nncs2)c(OC)c1,39.8 µM (active),–
CC1(c2ccc(Cl)cc2)NC(=O)N(CC(=O)c2ccc3c(c2)OCO3)C1=O (stereo unspecified),inactive,–
O=C(NC1CCCCC1)c1ccc(-c2ccc(Cl)cc2)o1,44.7 µM (active),–
Cc1ccc(C2CC(c3cccc(C)c3)n3nc(N)nc3N2)cc1 (stereo unspecified),–,11.8% [at 102 µM]
COc1ccc(NC(=O)CCCc2nnc3n(CCC(C)C)c(=O)c4sccc4n23)c(OC)c1,inactive,–
COc1ccc(S(=O)(=O)NCC(c2ccc(N(C)C)cc2)N2CCc3ccccc32)cc1OC (stereo unspecified),14.1 µM (active),–
Cc1ccc(NC(=O)COC(=O)CCc2nc3ccccc3n2-c2ccccc2)c(C)c1,inactive,–
COc1cc(OC)cc(C(=O)NNC(=O)CNC(=O)c2ccc(Br)o2)c1,–,-1.19% [at 102 µM]
CCc1c(C)nc(N)n2c(SCC(=O)NC3CCCCC3)nnc12,–,-19.6% [at 102 µM]
Cc1ccc(-n2c(SCC(=O)c3ccccc3)nc3c([nH]c4ccccc43)c2=O)cc1,inactive,–
COc1cc2c(cc1/C=C1/NC(=O)N(c3ccccc3)C1=O)OCO2,inactive,–
COc1ccc(CSc2nc(N3CCOCC3)c3c(c2C#N)CC(C)(C)OC3)cc1,inactive,–
Cc1ccc(NC(=O)CCCNC(=O)c2ccc(Cl)cc2)cc1S(=O)(=O)N1CCCCC1,inactive,–
FC(F)(F)c1ccc(-n2cn[nH]c2=S)cc1,8.91 µM (active),–
COCCNC(=O)C(c1ccc(C)o1)N(Cc1ccccc1)C(=O)Cn1nnc2ccccc21 (stereo unspecified),inactive,–
CCn1c(SCC(=O)NCc2ccco2)nnc1-c1ccc(N)cc1,inactive,–
COc1ccc(Cc2nc3ccc(C(=O)NCc4ccccc4C)cc3o2)cc1,inactive,–
C=CC(=O)c1ccc2ccccc2c1,1.26 µM (active),–
Oc1c(CN2CCCC2)cc(COCc2ccccc2)c2cccnc12,–,-18% [at 12.7 µM]
CCN(CC)S(=O)(=O)c1ccc2nc(COC(=O)c3n[nH]c4ccccc34)[nH]c2c1,–,12.7% [at 12.7 µM]
COC(=O)c1cc(C)sc1NC(=O)CC1Nc2ccccc2NC1=O (stereo unspecified),50.1 µM (active),–
